# Laboratory results: PubChem BioAssay (NCATS)
# Records with an inconclusive call do not appear. A call without a number means that no potency is given here. The source made the active and inactive calls. Unless noted, calls come from the whole dose curve; as a rule, active = well fitted curve in the direction sought with a large enough effect; inconclusive = small, poorly fitted or top-dose-only effect, or another doubt; inactive = no such curve, though single readings can be large; an effect the other way counts as inactive or inconclusive.
# Experiments:
# [1] = target: Voltage-gated inwardly rectifying potassium channel KCNH2 (Homo sapiens) (UniProt Q12809); experiment: qHTS Assay for Small Molecule Inhibitors of the Human hERG Channel Activity (AID 588834);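 note: lower thallium flux fluorescence means stronger hERG block; nearly all actives have a fitted effect of over 50% in size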; note: potency is the fitted concentration of half-maximal effect
# In short: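 Measured: FluxOR fluorescence after thallium stimulation in U2OS cells transduced with hERG by baculovirus. Compounds pre-incubated around 10 min; medium Opti-MEM with 2% FCS. AC50 from Hill equation.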
# [2] = target: Luciferin 4-monooxygenase (Photinus pyralis) (UniProt P08659); experiment: Biochemical firefly luciferase enzyme assay for NPC (AID 624030); note: nearly all actives have a fitted effect of over 70% in size; note: potency is the fitted concentration of half-maximal effect
# In short: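 Direct inhibition of firefly luciferase enzyme (10 nM final, 50 mM Tris Acetate) assessed by luminescence within 5 minutes. Percent activity scaled between DMSO and PTC124 positive control, with concentration-effect curves classified by fit quality and response.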
# [3] = S16 Schwann cell viability assay (CellTiter-Glo assay) (AID 624031);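 note: cellular ATP luminescence as a viability measure; series mostly up to about 58 µM; nearly all actives have a fitted effect of over 70% in size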
# In short: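 CellTiter-Glo ATP luminescence counter-screen in untransfected S16 rat Schwann cells, 24h compound exposure at 37 degree Celsius after overnight seeding (500-750 cells/well); response scaled between cell-free wells and DMSO (0% activity), curves classed by r2 and magnitude.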
# [4] = S16 Schwann cell PMP22 intronic element firefly luciferase assay (AID 624032); note: nearly all actives have a fitted effect of over 30% in size; note: potency is the fitted concentration of half-maximal effect
# In short: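 Luciferase reporter of PMP22 intronic-element expression in stably transfected S16 rat Schwann cells, read by ONE-Glo luminescence after 24 h compound exposure at 37 C. Activity scaled between DMSO (0%) and positive-control PTC124; concentration-effect curves quality-classified.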
# [5] = S16 Schwann cell PMP22 intronic element beta-lactamase assay (AID 624044; calls by dose curve; note: nearly all actives have a fitted effect of over 15% in size)
# In short: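 Rat S16 Schwann cells with beta-Lac driven by a PMP22 intronic element, compound-treated 24 h at 37 °C. LiveBLAzer FRET B/G read: 460 nm normalized to potassium clavulanate vs DMSO; 535 nm FRET as viability; concentration-effect curves classified.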
# Chain of Luciferin 4-monooxygenase (Photinus pyralis) (P08659 whole entry, looked up): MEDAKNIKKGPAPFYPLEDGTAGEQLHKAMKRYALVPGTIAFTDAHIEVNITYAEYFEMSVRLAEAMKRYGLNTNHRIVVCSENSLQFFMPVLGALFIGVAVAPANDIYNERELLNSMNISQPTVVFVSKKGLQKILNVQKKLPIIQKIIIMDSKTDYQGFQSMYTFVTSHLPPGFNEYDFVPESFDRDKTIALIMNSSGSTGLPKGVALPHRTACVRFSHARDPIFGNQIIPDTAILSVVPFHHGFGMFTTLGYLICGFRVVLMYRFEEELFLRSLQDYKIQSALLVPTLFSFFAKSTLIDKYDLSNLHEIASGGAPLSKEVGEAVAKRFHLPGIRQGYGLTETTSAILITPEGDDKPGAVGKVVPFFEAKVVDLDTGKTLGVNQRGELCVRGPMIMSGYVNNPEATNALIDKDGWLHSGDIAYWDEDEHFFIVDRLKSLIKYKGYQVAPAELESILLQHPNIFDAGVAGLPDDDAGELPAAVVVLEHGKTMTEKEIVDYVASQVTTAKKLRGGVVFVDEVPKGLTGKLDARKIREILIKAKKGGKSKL
# Chain of Voltage-gated inwardly rectifying potassium channel KCNH2 (Homo sapiens) (Q12809 whole entry, looked up): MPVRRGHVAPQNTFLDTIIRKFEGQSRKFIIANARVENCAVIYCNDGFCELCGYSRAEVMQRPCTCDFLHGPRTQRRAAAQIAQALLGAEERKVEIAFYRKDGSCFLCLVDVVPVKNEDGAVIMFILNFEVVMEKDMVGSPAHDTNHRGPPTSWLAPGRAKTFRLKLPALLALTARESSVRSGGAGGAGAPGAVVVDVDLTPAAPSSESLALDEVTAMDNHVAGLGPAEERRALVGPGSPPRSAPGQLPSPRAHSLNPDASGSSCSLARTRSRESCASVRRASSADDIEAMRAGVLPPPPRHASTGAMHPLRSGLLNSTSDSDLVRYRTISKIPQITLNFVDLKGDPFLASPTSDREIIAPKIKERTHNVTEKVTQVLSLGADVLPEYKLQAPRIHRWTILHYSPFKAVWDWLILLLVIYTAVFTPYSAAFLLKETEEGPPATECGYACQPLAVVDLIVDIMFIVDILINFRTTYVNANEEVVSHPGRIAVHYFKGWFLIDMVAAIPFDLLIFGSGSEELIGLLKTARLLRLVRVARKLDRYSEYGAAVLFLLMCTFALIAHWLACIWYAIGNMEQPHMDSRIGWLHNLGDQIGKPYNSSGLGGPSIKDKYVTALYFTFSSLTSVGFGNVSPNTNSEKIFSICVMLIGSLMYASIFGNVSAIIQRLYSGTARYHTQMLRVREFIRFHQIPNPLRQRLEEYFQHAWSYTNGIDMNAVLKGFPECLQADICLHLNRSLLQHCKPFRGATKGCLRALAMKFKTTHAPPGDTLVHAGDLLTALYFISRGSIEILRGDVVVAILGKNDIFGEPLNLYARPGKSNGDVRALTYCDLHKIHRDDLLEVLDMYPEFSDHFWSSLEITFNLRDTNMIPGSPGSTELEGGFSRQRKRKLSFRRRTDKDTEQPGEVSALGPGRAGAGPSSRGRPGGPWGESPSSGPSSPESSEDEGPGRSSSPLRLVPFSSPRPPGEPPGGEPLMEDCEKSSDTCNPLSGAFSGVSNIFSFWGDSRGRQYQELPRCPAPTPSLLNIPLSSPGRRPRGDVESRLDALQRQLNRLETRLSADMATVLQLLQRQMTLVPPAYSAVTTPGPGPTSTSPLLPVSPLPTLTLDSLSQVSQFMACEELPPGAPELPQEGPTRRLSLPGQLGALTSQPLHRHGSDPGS
Compound,Potency [1],Potency [2],Potency [3],Potency [4],Potency [5]
CC(=O)Oc1ccc(C)cc1,inactive,inactive,inactive,inactive,–
COC(=O)C(c1ccccc1Cl)N1CCc2sccc2C1 (centres undefined),inactive,inactive,inactive,inactive,–
Cc1ccc(S(=O)(=O)NC(=O)NC2CCCC2)cc1,inactive,inactive,inactive,inactive,–
CC[N+](C)(CC)CCOC(=O)C(O)(c1ccccc1)C1CCCCC1 (centres undefined),inactive,inactive,inactive,inactive,–
NC1CCN(c2nc3c(cc2F)c(=O)c(C(=O)O)cn3-c2ccc(F)cc2F)C1 (centres undefined),inactive,inactive,inactive,inactive,–
Cc1cc(C)cc(OCC2CNC(=O)O2)c1 (centres undefined),inactive,inactive,inactive,inactive,–
CCCCNC(=O)NS(=O)(=O)c1ccc(N)cc1,inactive,inactive,inactive,inactive,–
CC(C)Cc1ccc(CC(=O)O)cc1,inactive,inactive,inactive,inactive,–
N#CCC(=O)NN,inactive,inactive,inactive,inactive,–
CC(=O)N[C@@H](CCC(=O)O)C(=O)O,inactive,inactive,inactive,inactive,–
O=S(c1cc(Cl)cc(Cl)c1O)c1cc(Cl)cc(Cl)c1O,inactive,32.2 µM (active),inactive,inactive,–
CCc1ccc(C(=O)C(C)CN2CCCCC2)cc1 (centres undefined),inactive,inactive,inactive,inactive,–
CC(C)[N+](C)(C)CC(O)COc1cccc2ccccc12 (centres undefined),inactive,inactive,inactive,inactive,–
CC(=O)NC(=O)c1ccccc1O,inactive,inactive,inactive,inactive,–
CCN(CC)CCOc1ccc2c(c1)C(=O)c1cc(OCCN(CC)CC)ccc1-2,inactive,inactive,inactive,8.09 µM (active),–
CC(=O)OCC(=O)[C@H]1CC[C@H]2[C@@H]3CCC4=CC(=O)CC[C@]4(C)[C@H]3CC[C@]12C,inactive,inactive,inactive,inactive,–
CC(=O)Nc1ccc(CC(=O)O)cc1,inactive,inactive,inactive,inactive,–
O=S(=O)(O)c1ccc(O)cc1,inactive,inactive,inactive,inactive,–
O=C(O)CCC(=O)Nc1ccc(S(=O)(=O)Nc2nccs2)cc1,inactive,inactive,inactive,inactive,–

Compound,Potency [1],Potency [2],Potency [3],Potency [4],Potency [5]
O=C(O)CCNC(=O)c1ccccc1,inactive,inactive,inactive,inactive,–
CC(=O)Nc1ccc(OCC(O)CNC(C)C)cc1 (centres undefined),inactive,inactive,inactive,inactive,–
CCOCCn1c(N2CCCN(C)CC2)nc2ccccc21,1 µM (active),inactive,inactive,inactive,–
COc1cc(NS(=O)(=O)c2ccc(N)cc2)ncn1,inactive,inactive,inactive,inactive,–
Cc1nc(-c2ccc(Cl)cc2)oc1COC(C)(C)C(=O)O,inactive,inactive,inactive,inactive,–
FC1(F)C(F)(F)C(F)(F)C2(F)C(F)(F)C(F)(F)C(F)(F)C(F)(F)C2(F)C1(F)F (centres undefined),inactive,inactive,inactive,inactive,–
O=C(Nc1cccc(C2=NCCN2)c1)Nc1cccc(C2=NCCN2)c1,inactive,inactive,inactive,inactive,–
c1ccc(-c2nc[nH]c2-c2ccccc2)cc1,inactive,inactive,inactive,inactive,–
CCOC(=O)c1ccc(N)cc1,inactive,inactive,inactive,inactive,–
CC(C)CCCC(C)N (centres undefined),inactive,inactive,inactive,inactive,–
CC(=O)O[C@H]1C[C@@H]2CC[C@@H]3[C@H](CC[C@@]4(C)[C@H]3C[C@H]([N+]3(C)CCCCC3)[C@@H]4OC(C)=O)[C@@]2(C)C[C@@H]1N1CCCCC1,inactive,inactive,inactive,inactive,–
COP(=O)(OC)OC(c1ccc(Cl)cc1)P(=O)(OC)OC (centres undefined),inactive,inactive,inactive,inactive,–
O=C(NC1CCN(CCc2c[nH]c3ccccc23)CC1)c1ccccc1,0.891 µM (active),inactive,inactive,inactive,–
CCN(CC)CCNC(=O)COc1ccc(OC)cc1,inactive,inactive,inactive,inactive,–
NS(=O)(=O)c1cc(C(=O)O)cc(N2CCCC2)c1Oc1ccccc1,inactive,inactive,inactive,inactive,–
COc1ccc2c(c1)c1c3n2CCN(C)C3=NCC1,3.98 µM (active),inactive,inactive,inactive,–
CCCc1ncc(C[n+]2ccccc2C)c(N)n1,inactive,inactive,inactive,inactive,–
O=C(O)C(Cc1cc(I)c(O)c(I)c1)c1ccccc1 (centres undefined),inactive,inactive,inactive,inactive,inactive
